# Measured values reported in ChEMBL document CHEMBL3988442, “University of Dundee, Small-Polar-MMV Screening Library” (2021).
# Hit rate of the full screen: of about 69,000 compounds, about 1,000 (1.4%) showed an effect of 50% or more. For the sample, strong results were picked, then their nearest neighbours and some compounds at random.
# Test system: Leishmania donovani
# Test: Leishmania intramacrophage assay
# Format: functional, organism-based
# Design: scale not given: in the data most compounds retested in dose-response had high values
smiles,measurement,setting,value
CN(C)c1ccc(NC(=O)c2cccc(N(C)C)c2)nc1,Percent Effect,"30.3 µM, […]",-2.123%
CCC(Nc1nc(C)nc2c1cnn2C)c1ncnn1CC (stereo not drawn),Percent Effect,"30.3 µM, […]",26.92%
O=C(CCn1ccc2cc(Br)ccc21)/N=c1\[nH]nc(C2CCCO2)s1 (stereo not drawn),Percent Effect,"30.3 µM, […]",4.273%
Cc1ccoc1-c1nnc(CNCC2CCCN2c2cccnn2)o1 (stereo not drawn),Percent Effect,"30 µM, 30.03 µM",-17.44%
COCCN(C)C[C@@H]1CN(C(=O)c2ccc(C)cc2)C[C@@H]1CO,Percent Effect,"30.3 µM, […]",11.58%
CN1CCCC2(CCN(C(=O)Cn3ncc4ccccc4c3=O)C2)C1=O (stereo not drawn),Percent Effect,"30.3 µM, […]",-13.05%
Cc1ccc(CN2CCN(CC(=O)N(C)C)[C@@H]3CS(=O)(=O)C[C@@H]32)cc1C,Percent Effect,"30.3 µM, […]",18.74%
COc1ccc(-c2noc(C(N)CCSC)n2)cc1 (stereo not drawn),Percent Effect,"30.3 µM, […]",-25.69%
N[C@H]1CN(CCOc2ccc(F)cc2)C[C@@H]1C1CC1,Percent Effect,"30.3 µM, […]",44.73%
N[C@H]1CN(CCCOc2ccccc2)C[C@@H]1C1CC1,Percent Effect,"30.3 µM, […]",66.02%
NC(=O)c1ccc(OCCCN2C[C@H](C3CC3)[C@@H](N)C2)cc1,Percent Effect,"30.3 µM, […]",42.52%
COCc1nn(C(C)C)c2c1CCN(Cc1nccs1)C2.O=C(O)C(F)(F)F,Percent Effect,"30.3 µM, […]",-18.46%
CCCc1c(C2CCOC(C)(C)C2)nc(N)c(C#N)c1-c1cnn(C)c1 (stereo not drawn),Percent Effect,"30.3 µM, […]",65.78%
Cc1c(C2CCOC(C)(C)C2)nc(N)c(C#N)c1-c1ccc(O)cc1 (stereo not drawn),Percent Effect,"30.3 µM, […]",-5.002%
CCn1cc(-c2c(C)c(C3CCOC(C)(C)C3)nc(N)c2C#N)cn1 (stereo not drawn),Percent Effect,"30.3 µM, […]",20.42%
CC(C)Oc1ccc(CN2CCC(c3n[nH]c4ncccc34)CC2)cc1,Percent Effect,"30.3 µM, […]",1.844%
Cc1ccccc1N1CCN(c2cc(N(C)C)ncn2)C(C)C1 (stereo not drawn),Percent Effect,"30.3 µM, […]",15.61%
Cc1ccc(N2CCN(c3ccccc3C)CC2C)nn1 (stereo not drawn),Percent Effect,"30.3 µM, […]",9.128%
Cc1ccccc1N1CCN(c2ccncn2)C(C)C1 (stereo not drawn),Percent Effect,"30.3 µM, […]",61.35%
Cc1nn(C)c(C)c1CN(C)c1nc(C2CCCC2)nc2c1cnn2C,Percent Effect,"30.3 µM, […]",17.71%
CN1CCC(c2n[nH]c3ncccc23)C1.O=CO (stereo not drawn),Percent Effect,"30.3 µM, […]",16.17%
CCc1cnc(CN(C(C)=O)C2CCN(CC(=O)N3CCCC3)C2)o1 (stereo not drawn),Percent Effect,30 µM,28.38%
Cc1cc(NCCN)nc2ccccc12.O=[N+]([O-])O,Percent Effect,"30.3 µM, […]",54.09%
Cc1cc(NCCCNS(C)(=O)=O)nc2ccccc12,Percent Effect,"30.3 µM, […]",-8.515%
Cc1cc(NCCS(C)(=O)=O)nc2ccccc12,Percent Effect,"30.3 µM, […]",25.68%
CC(C)c1nc(CN(C)C(=O)c2cn3ccsc3n2)cs1,Percent Effect,"30.3 µM, […]",-3.628%
CC(=O)Nc1nc(CS(=O)(=O)CCCc2ccccc2)cs1,Percent Effect,"30.3 µM, […]",22.96%
CCC(C)CS(=O)(=O)NCCc1csc(N2CCCC2)n1 (stereo not drawn),Percent Effect,"30.3 µM, […]",43.99%
CC(C)(C)CCS(=O)(=O)NCCc1csc(N2CCCC2)n1,Percent Effect,"30.3 µM, […]",30.66%
CCCC(C)CS(=O)(=O)NCCc1csc(N2CCCC2)n1 (stereo not drawn),Percent Effect,"30.3 µM, […]",65.07%
Cc1ccccc1C(CNc1ncnc2c1CCNC2)N(C)C (stereo not drawn),Percent Effect,"30.3 µM, […]",-14.27%
Cc1ccccc1CC1(CO)CCCN(c2ncccc2C#N)C1 (stereo not drawn),Percent Effect,"30 µM, 30.03 µM",15.87%
CCN(CC)C(=O)c1ccn(COc2cc(C)cc(C)c2)n1,Percent Effect,"30 µM, 30.03 µM",51.39%
CC(=O)Nc1ccc(C(=O)N(C)Cc2ccc(F)cc2F)s1,Percent Effect,"30.3 µM, […]",41.29%
CSCCC(O)C(=O)N1CCC(OCc2cccnc2)CC1 (stereo not drawn),Percent Effect,"30.3 µM, […]",-15.88%
O=C1CO[C@H]2CN(Cc3cccc4[nH]ccc34)C[C@@H]2N1C1CCOCC1,Percent Effect,"30.3 µM, […]",12.12%
Cc1ccccc1OCC1CCCN(c2cc(N)nc(N)n2)C1 (stereo not drawn),Percent Effect,"30.3 µM, […]",98.85%
COc1ccccc1-c1ccccc1CC1(C(=O)O)CCNCC1,Percent Effect,"30.3 µM, […]",-31.14%
O=C(O)C(F)(F)F.O=C(c1ccno1)N1CCO[C@@H]2CC(COCc3ccccn3)C[C@H]21 (stereo partly drawn),Percent Effect,"30.3 µM, […]",6.888%
CCC(C)Oc1ccc(CNCCNC(C)=O)cc1Cl (stereo not drawn),Percent Effect,"30.3 µM, […]",40.54%
O=C(O)C(F)(F)F.O=C(c1ccccc1)N1CCC[C@]2(C[C@@H](Oc3ncccc3F)CO2)C1,Percent Effect,"30.3 µM, […]",-17.71%
O=C1CCCN1CCCN1CCCCC1Cn1cncn1 (stereo not drawn),Percent Effect,"30.3 µM, […]",26.96%
CCS(=O)(=O)N1CCN(Cc2cccnc2)c2nc(C)ccc2C1.O=C(O)C(F)(F)F.O=C(O)C(F)(F)F,Percent Effect,"30.3 µM, […]",32.81%
O=C(O)C1CN(c2cncc(Cc3ccccc3)n2)C1,Percent Effect,"30.3 µM, […]",57.22%
Cc1ccccc1CCC1CCCN(C(=O)Cc2cc(=O)[nH]c(N)n2)C1 (stereo not drawn),Percent Effect,"30.3 µM, […]",-48.51%
CC(OCc1ccccc1)C(=O)NC1CCN(CC(N)=O)CC1 (stereo not drawn),Percent Effect,"30.3 µM, […]",21.11%
Cc1ccsc1CN1CC2(CCN(C(=O)C3CC3)CC2)CC1C(=O)O (stereo not drawn),Percent Effect,"30.3 µM, […]",49%
NC(=O)C1CCN(S(=O)(=O)c2cnn(-c3ccccc3)c2)C1 (stereo not drawn),Percent Effect,"30.3 µM, […]",30.89%
Cl.NCC(=O)N1CCC(c2ccnc(Nc3cc(C(F)(F)F)ccn3)n2)C1 (stereo not drawn),Percent Effect,"30.3 µM, […]",77.96%
CC(CNc1cncc(-n2cccn2)n1)N(C)c1ccccc1 (stereo not drawn),Percent Effect,"30 µM, 30.03 µM",31.44%
CN(C)c1ccc(C(=O)N2CCC(c3cc4ncccc4[nH]3)CC2)cc1,Percent Effect,"30.3 µM, […]",-1.505%
Cc1noc(C)c1CN1CCOCC12CCN(c1ncccn1)CC2.O=C(O)C(F)(F)F,Percent Effect,"30.3 µM, […]",49.21%
Cc1cc2nc(C(C)C)cc(N3CCC(N(C)C)C3)n2n1 (stereo not drawn),Percent Effect,"30.3 µM, […]",15.59%
